These results are taken from PubChem BioAssay AID624305 (National Center for Advancing Translational Sciences (NCATS), 2012).

Inconclusive results are not listed. A call without a number means that no potency is given here. The source made the active and inactive calls. Calls follow the shape of the dose curve; as a rule, active = well fitted activation curve with a large enough effect; inconclusive = small, poorly fitted or top-dose-only effect; inactive = no such curve, though single readings can be large or run the other way.
Potency is read from the fitted curve at half-maximal effect.

This assay can be described thus: qHTS assay for re-activators of p53 using a Luc reporter: Hit Validation. Also: nearly all actives have a fitted effect of over 75% in size. The note with it: p53-responsive luciferase reporter cells, luminescence, H1299 line expressing heat-sensitive Ala138Val p53; series mostly up to 46.1 µM. An outline of the steps: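 Hit confirmation with a 1:5 dilution series, at 37 deg C for 24 hrs, in H1299 cells co-expressing temperature-sensitive p53-A138V and p53-responsive luciferase. Nocodazole served as control; luminescence read after 10 min with detection reagent.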
For the compound `Clc1cccc(N/N=C(\Cc2nc3ccccc3[nH]2)c2ccccc2)c1`, the Potency entry is “inactive”.

Consider `Cc1c(C(=O)OC2CCC(C)CC2)[nH]c2c1C(=O)CCC2` (centres undefined), for which the Potency is 1.16 µM (active).

With `CCN(CC(=O)NCc1cccs1)c1ccc(S(=O)(=O)N2CCOCC2)cn1`, the Potency entry was “inactive”.

As to `CN(Cc1ccccc1)c1ncnc2ccc(Br)cc12`, the Potency entry is “inactive”.

With `O=C(COC(=O)c1ccc(F)cc1)NC1CC1`, the Potency result was “inactive”.

For `O=C(CCCN1C(=O)/C(=C/c2ccco2)SC1=S)Nc1ccccc1`, the Potency result is “inactive”.

Regarding `N#C/C(=C\c1ccccc1[N+](=O)[O-])c1nc(C2CC2)cs1`, the Potency is 23.1 µM (active).

Regarding `COc1ccc(N2CCN(C(=O)COC(=O)c3ccc(OC(F)F)cc3)CC2)cc1`, the Potency result is “inactive”.

On to `Cc1cnc(C(=O)OCC(=O)c2csc(N3CCCCC3)n2)cn1`, for which the Potency entry is “inactive”.

`O=C(Nc1nnc(-c2cccs2)o1)c1cccc(C(F)(F)F)c1`: the Potency entry was “inactive”.

With `Nc1nonc1-n1nnc(C(=O)N/N=C/c2cc(Br)ccc2O)c1CSC1=NCCS1`, the activation is -26.8% [at 9.22 µM] (inactive).

Consider `CC(C)c1ccc(C(O)c2nc3ccccc3n2C)cc1` (centres undefined), for which the Potency entry is “inactive”.

As for `Brc1c(CSc2nc3ccccc3s2)nc2ncccn12`, the Potency was 9.2 µM (active).

On to `O=C(Nc1cnc2ccccc2c1)C1COc2ccccc2O1` (centres undefined), for which the Potency was 9.2 µM (active).

Take `Cc1ccc2c(c1)CCCN2C(=O)Nc1ccc2c(c1)OCO2`: the Potency entry was “inactive”.

As to `Cc1cc(/C=N/Nc2ncnc(N)c2[N+](=O)[O-])c(C)n1-c1ccccc1`, the Potency was 0.092 µM (active).

On to `Cc1nn(-c2ccccc2)c(N)c1Sc1ccc([N+](=O)[O-])cc1`, for which the Potency result is “inactive”.

For the compound `COc1ccc(-c2nsc3c(N4CCCC4)ncnc23)cc1`, the Potency was 0.092 µM (active).

In the case of `CCCC(=O)NC(c1cccs1)c1cc([N+](=O)[O-])c2cccnc2c1O` (centres undefined), the Potency result was “inactive”.
